We go through 58 compounds from PubChem BioAssay AID651813 (National Center for Advancing Translational Sciences (NCATS), 2012).

Molecules are shown by their SMILES. The campaign covered roughly 2,100 compounds. About 1,100 (52%) were called active. Not shown: some 27% with an inconclusive outcome. Calls come from the whole dose curve; as a rule, active = well fitted inhibition curve with a large enough effect; inconclusive = small, poorly fitted or top-dose-only effect; inactive = no such curve, though single readings can be large or run the other way. The set was probably picked from earlier hits. The list shows a part of the results.
Potency is the fitted concentration of half-maximal effect.

This assay deals with DNA dC->dU-editing enzyme APOBEC-3G (Homo sapiens) (UniProt Q9HC16). The assay is described as follows: qHTS for inhibitors of Vif-A3G interactions: Cherry picks counterscreen.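 For max response: max response given as percent of control signal.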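 Note: hits raise yellow fluorescence by blocking Vif-driven A3G-eYFP degradation; nearly all actives have a fitted effect of over 70% in size.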 As to conditions: HeLa A3G-eYFP + Vif (tagged APOBEC3G with the HIV-1 protein that degrades it), eYFP fluorescence, 24 h. The procedure, abridged: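 HeLa cells stably expressing A3G-eYFP and Vif were treated for 24 h at 37 deg C with compounds at several concentrations; yellow fluorescence (Ex 488 nm, Em 500-530 nm) read by Acumen Explorer, MG132 as positive control.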
Chain of DNA dC->dU-editing enzyme APOBEC-3G (Homo sapiens) (Q9HC16 whole entry, looked up): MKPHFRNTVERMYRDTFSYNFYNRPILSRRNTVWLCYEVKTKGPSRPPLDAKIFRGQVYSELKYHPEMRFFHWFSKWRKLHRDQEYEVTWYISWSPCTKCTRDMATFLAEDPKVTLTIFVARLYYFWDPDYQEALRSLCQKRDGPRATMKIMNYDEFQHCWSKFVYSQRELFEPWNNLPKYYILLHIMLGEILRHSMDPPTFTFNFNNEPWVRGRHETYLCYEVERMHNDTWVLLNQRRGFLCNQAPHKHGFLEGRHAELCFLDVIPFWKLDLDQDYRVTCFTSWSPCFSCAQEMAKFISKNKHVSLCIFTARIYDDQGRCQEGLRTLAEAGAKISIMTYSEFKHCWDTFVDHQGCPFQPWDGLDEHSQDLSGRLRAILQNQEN
On the technique in general: qHTS replaces the single test concentration by a dilution series.
As to `O=c1[nH]c(CN2CCN(c3ccccc3)CC2)nc2scc(-c3ccccc3)c12`, the Potency is 9.2 µM (active).

As for `O=C(/C=C/c1ccncc1)c1cc(Cl)ccc1O`, the max response is -22.8% (inactive).

`Cc1sc2nc(SCC(=O)N3CCOCC3)[nH]c(=O)c2c1-c1ccccc1`: the max response is -5.17% (inactive).

For the compound `CC(C)C1C(=O)N(Cc2cn(CCC3OCCCO3)nn2)CCS(=O)(=O)N1Cc1ccc(-c2cccc(CO)c2)cc1` (stereo not drawn), the max response was -8.99% (inactive).

`COc1cc(/C=C2/CCC/C(=C\c3cc(O)c(OC)c(Cl)c3)C2=O)cc(Cl)c1O`: the Potency is 14.6 µM (active).

As for `O=c1[nH]c2cc(Br)cnc2nc1/C=C(\O)c1ccc(F)cc1`, the Potency is 18.4 µM (active).

`CCCCCCc1cc2cc(-c3nnc(-c4ccccc4O)o3)c(=O)oc2cc1O`: the max response was 54.5% (inactive).

In the case of `O=c1[nH]c2ccccc2n2c(C(F)(F)F)nnc12`, the Potency is 20.6 µM (active).

Take `CCCC(=O)Nc1nc2ccc(NC(=O)c3ccccc3F)cc2s1`: the Potency was 15.8 µM (active).

For the compound `COc1ccc(C2C(C#N)=C(N)Oc3c2ccc2cccnc32)cc1OC` (stereo not drawn), the Potency was 1.77 µM (active).

`O=C(N/N=C/c1cccs1)c1n[nH]c2c1CCC2`: the Potency is 4.44 µM (active).

For the compound `CCOC(=O)c1c(CC(C)C)csc1/N=C/C1C(=O)CCCC1=O`, the max response was -2.9% (inactive).

As for `NC(=S)N/N=C/c1ccccc1OC(=O)/C=C/c1ccccc1`, the max response was 5.74% (inactive).

Regarding `COCCN1C(=O)/C(=C/c2ccc(N3CCCC3)cc2)SC1=S`, the Potency was 7.31 µM (active).

`COc1ccc(COc2cc(-c3cccc(OC)c3)nc3ccc(NC(=O)c4ccc(OC)cc4)cc23)cc1`: the Potency was 3.53 µM (active).

As to `CCCN1CCc2c(sc(NC(=S)NC(=O)c3ccccc3)c2C#N)C1`, the Potency is 14.6 µM (active).

As to `CCSc1nccc(-c2nn(-c3ccc(C)cc3)ccc2=O)n1`, the Potency was 3.53 µM (active).

In the case of `CCCN1CCC(=NNc2ccc(S(=O)(=O)N3CCOCC3)cc2[N+](=O)[O-])CC1`, the Potency is 14 µM (active).

Take `CCOC(=O)c1cc2n(c1N)-c1ccccc1C2=O`: the max response was -28.5% (inactive).

Take `Cc1[nH]c2ccccc2c1/C=C/C(=O)c1ccccc1`: the Potency is 18.4 µM (active).

Regarding `CN(C)c1ccc(C=C2SC(=S)NC2=O)cc1`, the Potency was 9.94 µM (active).

For `COc1cc(C2c3cc4c(cc3OC(C)(N3CCCC3)C2C)OCO4)cc(OC)c1OC` (stereo not drawn), the Potency is 0.994 µM (active).

Consider `CCc1cccc2c(C(O)c3c[nH]c4ccccc34)c[nH]c12` (stereo not drawn), for which the Potency is 20.6 µM (active).

With `COc1cc(C(=O)N/N=C/c2ccccn2)cc(OC)c1OC`, the Potency was 12.5 µM (active).

For the compound `CC(=O)c1cc2c(cc1NS(=O)(=O)c1ccc(C)cc1)OCCO2`, the Potency is 12.5 µM (active).

Regarding `N#CCSc1ccccc1NC(=O)COc1ccc(-c2nnco2)cc1`, the Potency was 12.5 µM (active).

Turning to `Cc1ccc(NC(=O)CSc2n[nH]c(-c3ccccn3)n2)cc1`, the max response is -4.16% (inactive).

On to `Cc1ccc2oc(/N=C(\N)NC(=O)C(C)(C)C)nc2c1`, for which the max response was -19% (inactive).

As to `Cc1cc(C)n(-c2nnc3n2N=C(c2c[nH]c4ccccc24)CS3)n1`, the Potency was 6.27 µM (active).

Regarding `O=[N+]([O-])c1cc(Cl)c2cccnc2c1O`, the max response is 30.7% (inactive).

With `CCOc1ccccc1Nc1nnc(-c2cc3cc(OC)ccc3oc2=O)s1`, the Potency is 5.17 µM (active).

Consider `CCOC(=O)CSc1nc2c(c(=O)[nH]1)C(C)(CC)Cc1ccccc1-2` (stereo not drawn), for which the Potency was 8.2 µM (active).

Regarding `Nc1c(C(=O)Nc2nccs2)sc2nc(-c3cccs3)cc(C(F)(F)F)c12`, the Potency is 7.9 µM (active).

Take `O=C1c2ccccc2-c2onc3c(N4CCN(C5CCCCC5)CC4)cc(NCCO)c1c23`: the Potency is 2.59 µM (active).

With `N#C/C(=C\c1ccc(Cl)cc1)c1nc2ncccc2[nH]1`, the max response was -13.6% (inactive).

In the case of `COc1ccc(/C=N/NC(=O)c2cc(OC)c(OC)c(OC)c2)cc1CN1CCc2cc(OC)c(OC)cc2C1C` (stereo not drawn), the Potency is 12.5 µM (active).

In the case of `O=C(COc1ccc(C(=O)c2ccccc2)cc1)NCc1ccc(F)cc1`, the Potency is 2.5 µM (active).

Consider `COc1ccc(-c2cc(NC(C)=O)c3ncc(-c4cc(OC)c(OC)c(OC)c4)n3c2)cn1`, for which the Potency is 5.59 µM (active).

Turning to `CCc1cccc2cc3c(N)c(C(=O)Nc4ccc(S(=O)(=O)N5CCCC5)cc4)sc3nc12`, the Potency is 5.59 µM (active).

Consider `N#Cc1c(C(F)(F)F)cc(-c2ccccc2)nc1SCc1nc(N)nc(N2CCOCC2)n1`, for which the Potency is 2.91 µM (active).

For `COc1cccc(N2CC(O)=C(c3nc4ccccc4c(=O)[nH]3)C2=N)c1`, the Potency was 2.23 µM (active).

For the compound `Cc1ccc(NC(=O)C2CCN(S(=O)(=O)c3ccc(Cl)c(C(F)(F)F)c3)CC2)nc1`, the max response was 8.66% (inactive).

As for `O=C(COC(=O)C12CC3CC(CC(Cl)(C3)C1)C2)N1CCCCC1`, the max response was -19.2% (inactive).

Consider `O=C(N/N=C/c1c(O)n(-c2ccc(Cl)cn2)c(=O)c2ccccc12)c1ccncc1`, for which the max response is -19.7% (inactive).

With `CN(C)c1ccc(/C=C/C(=O)c2ccc(O)cc2)cc1`, the max response is 57% (inactive).

Take `C=C(NC(=O)C(=C)NC(=O)c1csc(C2=NC3c4csc(n4)C4NC(=O)c5csc(n5)C(C(C)(O)C(C)O)NC(=O)C5CSC(=N5)/C(=C/C)NC(=O)C(C(C)O)NC(=O)c5csc(n5)C3(CC2)NC(=O)C(C)NC(=O)C(=C)NC(=O)C(=C)NC(=O)C(C(C)C)NC2C=Cc3c(C(C)O)cc(nc3C2O)C(=O)OC4C)n1)C(N)=O` (stereo not drawn): the Potency is 7.04 µM (active).

In the case of `CCOC(=O)c1cnc(-n2nc(C)cc2C)nc1NNc1nc(-c2ccccc2)cc(-c2ccccc2)n1`, the max response is 18.7% (inactive).

On to `CCSC1=NSC2=NC(=O)/C(=C\c3coc4ccccc4c3=O)C(=N)N12`, for which the Potency is 16.4 µM (active).

For `CC(=O)Nc1ccc(C2=CC(=O)C[C@H](c3ccc(Cl)cc3)C2)cc1`, the Potency is 18.4 µM (active).

In the case of `O=C(N=c1ccn(-c2nc3ccccc3nc2NS(=O)(=O)c2ccccc2)cc1)c1cccs1`, the max response is 0.295% (inactive).

Regarding `Cc1cccc2cc3c(N)c(C(=O)N4CCOCC4)sc3nc12`, the Potency was 8.2 µM (active).

As to `Cc1cc(/C=C2\SC(=S)N(Cc3ccco3)C2=O)c(C)n1-c1cccnc1`, the Potency is 9.2 µM (active).

As to `CCOC(=O)c1cc2n(c1/N=C/N(C)C)-c1ccccc1C2=O`, the Potency was 16.4 µM (active).

As to `O=[N+]([O-])c1ccc(C2=Nc3cc(Cl)ccc3OC2)cc1`, the max response was -16.9% (inactive).

As for `Cc1[nH]c2ccccc2c1/C=C/c1cc[n+](C)cc1`, the Potency was 0.994 µM (active).

As for `COc1ccc(-c2cnnc(N/N=C/c3ccc(O)c(OC)c3)n2)cc1`, the Potency was 8.86 µM (active).

Turning to `Fc1cccc(F)c1/C=N/NC(=S)Nc1cccnc1`, the max response is -2.63% (inactive).

Turning to `CN(C)c1ccc(/C=C/c2ccnc3c(N)cccc23)cc1`, the Potency was 14.6 µM (active).
